# “And” between values parts separate entries of the source, which are not always exact repeats. Identical values can stand only once. Inconclusive results are not listed. A call without a number means that no potency is given here. Values without a mark were called inactive. The source made the active and inactive calls. Unless noted, the call rests on the fitted dose curve; in most records, active means well fitted curve in either direction with a large enough effect (not every such curve was filed as active); inconclusive means small, poorly fitted or top-dose-only effect, or another doubt; inactive means flat fitted curve, though single readings scatter.
# Legend:
# [1] = AP1 Signaling Pathway (AID 357)
# Procedure, shortened: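 AP-1-bla ME-180 cells with beta-lactamase reporter under AP-1 response element, stimulated with EC50 EGF; compounds titrated, 5 hours at 37 degrees Celsius. CCF4 read at 460/530 nm ratio; positive and negative modulators judged by AC50.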
# [2] = Stat Signaling Pathway (AID 446);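 further: ME-180 cervical cancer cells given 40 pM IL-6 alongside compound; SIE-controlled beta-lactamase reporter measured as 460/530 nm FRET emission ratio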
# Procedure, shortened: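 IL-6/STAT signaling read in ME-180 cells via an SIE beta-lactamase reporter. Stimulus was 40 pM IL-6 (its AC50) for 5 hrs, so both activation and inhibition register.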
# [3] = NFAT Signaling Pathway (AID 444); details: Jurkat NFAT-bla M1, carbachol, beta-lactamase ratio, 5 h;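 further: carbachol stimulus at about its EC50 of 1 µM final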
# Procedure, shortened: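 Jurkat cells with NFAT-driven β-lactamase reporter and co-expressed M1 receptor, stimulated with carbachol (final 1 uM, ~EC50), compound titration, 5 h at 37 °C. CCF4 loaded 1 h at RT; 460/530 nm ratio gave %activity and AC50.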
# [4] = biological target: Cytochrome P450 1A2 (Homo sapiens) (UniProt P05177); assay: p450-cyp1a2 (AID 410; calls by dose curve; further: potency means the concentration at half of the fitted maximal effect)
# Cytochrome P450 1A2 (Homo sapiens), sequence (P05177 whole entry, looked up): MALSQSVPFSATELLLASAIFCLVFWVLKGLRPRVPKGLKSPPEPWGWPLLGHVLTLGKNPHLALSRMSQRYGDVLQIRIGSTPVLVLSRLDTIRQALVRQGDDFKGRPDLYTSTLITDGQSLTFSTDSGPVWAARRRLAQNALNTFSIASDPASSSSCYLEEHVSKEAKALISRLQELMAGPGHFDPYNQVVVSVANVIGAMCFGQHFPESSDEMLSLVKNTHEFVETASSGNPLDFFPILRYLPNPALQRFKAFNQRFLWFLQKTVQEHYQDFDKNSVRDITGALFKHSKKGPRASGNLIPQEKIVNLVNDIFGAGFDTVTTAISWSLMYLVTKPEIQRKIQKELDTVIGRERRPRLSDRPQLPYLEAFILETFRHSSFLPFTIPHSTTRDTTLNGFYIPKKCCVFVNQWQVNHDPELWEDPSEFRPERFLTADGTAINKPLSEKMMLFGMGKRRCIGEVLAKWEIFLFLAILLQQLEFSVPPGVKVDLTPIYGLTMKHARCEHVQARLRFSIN
# Procedure, shortened: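 Luminescent readout of luciferin formed from Luciferin-ME by human CYP1A2; data normalized against complete inhibition by 57 uM furafylline. Enzyme 20nM, substrate 100uM at Km, 100mM KPO4 buffer, 60 min reaction at room temperature.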
# [5] = Cell Viability - BJ (AID 421; calls by dose curve;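 further: potency means the concentration at half of the fitted maximal effect; cells exposed to compound for 40 hours at 37 °C before readout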); details: BJ fibroblast viability, qHTS
# Procedure, shortened: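 Quantitative HTS: ATP depletion in BJ cells after 40 hr compound exposure in complete culture medium, detected with CellTiter-Glo; AC50 from standard Hill fits.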
# [6] = Cell Viability - Jurkat (AID 426;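 active means dose-dependent loss of cell ATP signal giving a full or clear fitted curve, ranked by lower potency value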; further: potency means the concentration at half of the fitted maximal effect); details: qHTS
# Procedure, shortened: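 qHTS, 1536-well; Jurkat E6-1, 5000 cells/well, complete medium; cpd 40 hr, 37 °C; CellTiter-Glo 20 min RT; luminescence. AC50 by Hill fit.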
# [7] = Cell Viability - Hek293 (AID 427;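 active means compounds whose dose-response curve shows a full or clear partial loss of cell viability, called from curve shape rather than a numeric limit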;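 further: potency means the concentration at half of the fitted maximal effect; cells exposed to compound for 40 hours at 37 °C before reading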); details: qHTS
# Procedure, shortened: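 AC50 values derive from Hill-modelled concentration-response of ATP-based luminescence, normalized between DMSO-only and 100 uM tamoxifen controls. Cells were exposed in complete culture medium for 40 hr at 37 °C before detection.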
# [8] = Cell Viability - MRC5 (AID 434; calls by dose curve;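 further: potency means the concentration at half of the fitted maximal effect; potency reflects cytotoxicity seen as loss of intracellular ATP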); details: MRC5 lung fibroblast viability, qHTS
# Procedure, shortened: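 MRC5 normal human lung fibroblasts, 1500 cells/well, exposed to compound for 40 hr at 37 C. Cellular ATP was read by CellTiter-Glo luminescence; data normalized to DMSO and 100 uM tamoxifen, with AC50 from Hill fits.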
# [9] = Cell Viability - SK-N-SH (AID 435; calls by dose curve;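 further: potency means the concentration at half of the fitted maximal effect; compound exposure lasted 40 h at 37 °C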); details: SK-N-SH neuroblastoma cell viability qHTS
# Procedure, shortened: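 CellTiter-Glo ATP luminescence, 20 min RT read; cells pre-plated 5 hr, compound 40 hr at 37 °C, 1500 cells/well, complete medium. Normalized DMSO = 0, 100 uM tamoxifen = 100% inhibition; Hill-fit AC50.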
structure (smiles),measurement,setting,value
CNCCCC12CCC(c3ccccc31)c1ccccc12,outcome,[1],inactive
same,outcome,[2],inactive
O=C(c1ccc(F)cc1)C1CCN(CCn2c(=O)[nH]c3ccccc3c2=O)CC1,outcome,[1],inactive
same,"activity change, negative = inhibition",[3]; at 17.2 µM (top of the series),-11.4% and -13.2%
same,outcome,[2],inactive
OCCN(CCO)c1nc(N2CCCCC2)c2nc(N(CCO)CCO)nc(N3CCCCC3)c2n1,"activity change, negative = inhibition",[3]; at 17.2 µM (top of the series),7.02% and -24.7%
same,"activity change, negative = inhibition",[3]; at 38 µM (top of the series),-0.6%
same,outcome,[2],inactive
Clc1ccccc1C(c1ccccc1)(c1ccccc1)n1ccnc1,outcome,[2],inactive
NC(=O)NO,outcome,[1],inactive
same,"activity change, negative = inhibition",[3]; at 38 µM (top of the series),9.2%
same,outcome,[2],inactive
CCOC(=O)C(C)(C)Oc1ccc(Cl)cc1,outcome,[1],inactive
same,"activity change, negative = inhibition",[3]; at 38 µM (top of the series),-4.66%
same,outcome,[2],inactive
CC(C)Cc1ccc(C(C)C(=O)O)cc1 (centres undefined),outcome,[1],inactive
same,"activity change, negative = inhibition",[3]; at 17.2 µM (top of the series),-15%
same,outcome,[2],inactive
O=C1c2c(O)ccc(O)c2C(=O)c2c(NCCNCCO)ccc(NCCNCCO)c21,outcome,[2],inactive
NC12CC3CC(CC(C3)C1)C2,outcome,[1],inactive
same,"activity change, negative = inhibition",[3]; at 17.2 µM (top of the series),5.54%
same,"activity change, negative = inhibition",[3]; at 38 µM (top of the series),-1.81%
same,outcome,[2],inactive
CCCCc1oc2ccccc2c1C(=O)c1cc(I)c(OCCN(CC)CC)c(I)c1,outcome,[1],inactive
same,"activity change, negative = inhibition",[3]; at 17.2 µM (top of the series),4.27%
same,outcome,[2],inactive
O=C(C1CCCCC1)N1CC(=O)N2CCc3ccccc3C2C1 (centres undefined),outcome,[1],inactive
same,"activity change, negative = inhibition",[3]; at 17.2 µM (top of the series),-4.85% and -1.54%
same,outcome,[2],inactive
COc1cc2nc(N3CCN(C(=O)C4COc5ccccc5O4)CC3)nc(N)c2cc1OC (centres undefined),outcome,[1],inactive
same,outcome,[2],inactive
CN(C)c1nc(N(C)C)nc(N(C)C)n1,outcome,[1],inactive
same,"activity change, negative = inhibition",[3]; at 17.2 µM (top of the series),2.19% and 4.9%
same,"activity change, negative = inhibition",[3]; at 38 µM (top of the series),6.06%
same,outcome,[2],inactive
COc1cc2nc(N3CCN(C(=O)c4ccco4)CC3)nc(N)c2cc1OC,Potency,[4],inactive
same,outcome,[2],inactive
OCCN1CCN(CCCN2c3ccccc3Sc3ccc(C(F)(F)F)cc32)CC1,outcome,[1],inactive
same,outcome,[2],inactive
CN(C)C(=N)N=C(N)N,outcome,[1],inactive
same,"activity change, negative = inhibition",[3]; at 17.2 µM (top of the series),-11.6%
same,outcome,[2],inactive
O=C(c1ccc(OCCN2CCCCC2)cc1)c1c(-c2ccc(O)cc2)sc2cc(O)ccc12,outcome,[1],inactive
same,outcome,[2],inactive
CCc1cccc2c3c([nH]c12)C(CC)(CC(=O)O)OCC3 (centres undefined),outcome,[1],inactive
same,"activity change, negative = inhibition",[3]; at 17.2 µM (top of the series),12.2%
same,outcome,[2],inactive
COc1cc2c(c(OC)c1OC)-c1ccc(OC)c(=O)cc1[C@@H](NC(C)=O)CC2,Potency,[5],> 92 µM
same,Potency,[6],2.81 nM (active) and 1.63 nM (active)
same,Potency,[7],> 92 µM
same,Potency,[8],> 92 µM
same,Potency,[9],9.09 nM (active) and 5.26 nM (active)
CN1CCN(C2=Nc3cc(Cl)ccc3Nc3ccccc32)CC1,outcome,[1],inactive
same,"activity change, negative = inhibition",[3]; at 38 µM (top of the series),-49.7% (active)
same,outcome,[2],inactive
NCCc1cnc[nH]1,outcome,[1],inactive
same,"activity change, negative = inhibition",[3]; at 38 µM (top of the series),2.96%
same,outcome,[2],inactive
O=C(CCCN1CCC(O)(c2ccc(Cl)cc2)CC1)c1ccc(F)cc1,outcome,[1],inactive
same,"activity change, negative = inhibition",[3]; at 38 µM (top of the series),-17.8%
same,outcome,[2],inactive
COc1ccc(C2CNC(=O)C2)cc1OC1CCCC1 (centres undefined),outcome,[1],inactive
same,"activity change, negative = inhibition",[3]; at 17.2 µM (top of the series),-22.4%
same,outcome,[2],inactive
COC(=O)Nc1nc2ccc(C(=O)c3cccs3)cc2[nH]1,Potency,[4],5.01 µM (active) and 1.58 µM (active) and 794 nM (active)
same,"activity change, negative = inhibition",[3]; at 17.2 µM (top of the series),-68.4% (active)
same,outcome,[2],inactive
Cc1ccc(-c2cc(C(F)(F)F)nn2-c2ccc(S(N)(=O)=O)cc2)cc1,Potency,[5],> 92 µM
same,Potency,[6],> 92 µM
same,Potency,[7],> 92 µM
same,Potency,[8],> 92 µM
same,Potency,[9],> 92 µM
CN(C)C(=O)C(CCN1CCC(O)(c2ccc(Cl)cc2)CC1)(c1ccccc1)c1ccccc1,outcome,[1],inactive
same,"activity change, negative = inhibition",[3]; at 17.2 µM (top of the series),-23.1%
same,"activity change, negative = inhibition",[3]; at 38 µM (top of the series),-13.2%
same,outcome,[2],inactive
Cc1cnc(C(=O)NCCc2ccc(S(=O)(=O)NC(=O)NC3CCCCC3)cc2)cn1,outcome,[1],inactive
same,"activity change, negative = inhibition",[3]; at 17.2 µM (top of the series),-11% and -0.964%
same,"activity change, negative = inhibition",[3]; at 38 µM (top of the series),-4.17%
same,outcome,[2],inactive
CN(C)CCOC(c1ccccc1)c1ccccc1,outcome,[1],inactive
same,outcome,[2],inactive
CC(C)NCC(O)c1ccc(O)c(O)c1 (centres undefined),Potency,[5],> 92 µM
same,Potency,[7],> 92 µM
same,Potency,[8],> 92 µM
same,Potency,[9],> 92 µM
Nc1ccn([C@H]2CC[C@@H](CO)O2)c(=O)n1,Potency,[5],> 92 µM
same,Potency,[6],> 92 µM
same,Potency,[7],> 92 µM
same,Potency,[8],> 92 µM
same,Potency,[9],> 92 µM
CN(Cc1cnc2nc(N)nc(N)c2n1)c1ccc(C(=O)N[C@@H](CCC(=O)O)C(=O)O)cc1,Potency,[4],inactive
CN1CCN2c3ccccc3Cc3ccccc3C2C1 (centres undefined),outcome,[1],inactive
same,outcome,[2],inactive
NC(CO)C(=O)NNCc1ccc(O)c(O)c1O (centres undefined),outcome,[1],inactive
same,"activity change, negative = inhibition",[3]; at 17.2 µM (top of the series),13.6%
same,outcome,[2],inactive
CCCNCC(O)COc1ccccc1C(=O)CCc1ccccc1 (centres undefined),outcome,[1],inactive
same,outcome,[2],inactive

# — PubChem BioAssay (NCATS)
